Data as given in the supplement of paper PMC4166925.
± gives the standard deviation of the averaged measurements. Whole data set: some 33,000 sequences, median “E-score (dimensionless, -0.5 to 0.5)” near -0.049, cut for the highest 2% near 0.37. Many of the other results were omitted from the sample, so the highest values are more common in it than they were.

What follows are sequences tested on T1, PmTbr T-box DNA-binding domain (GST fusion) (assay: PBM E-score of 8-mer (E-score (dimensionless, -0.5 to 0.5)); Tbr is Tbrain of the sea star Patiria miniata (Pm) or the sea urchin Strongylocentrotus purpuratus (Sp); higher = stronger binding preference). Details: the construct has about 5 more residues each side.
T1 sequence: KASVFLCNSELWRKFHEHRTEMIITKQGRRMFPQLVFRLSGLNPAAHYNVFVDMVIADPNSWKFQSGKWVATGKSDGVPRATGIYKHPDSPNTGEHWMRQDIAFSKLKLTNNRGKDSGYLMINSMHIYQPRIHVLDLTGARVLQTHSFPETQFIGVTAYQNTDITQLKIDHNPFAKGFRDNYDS
Description: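 Universal protein-binding microarray (Agilent AMADID 016060, 60-bp probes with a 35-bp variable region) incubated with 200 nM GST-fused Patiria miniata Tbr T-box DNA-binding domain (residues 272-466) in PBS pH 7.5. Scored for every ungapped 8-mer (given with its reverse complement) by the Universal PBM Analysis Suite as E-score (modified Wilcoxon-Mann-Whitney enrichment, range -0.5 to 0.5; >0.45 counts as bound) and Z-score of median probe intensity. Two replicate arrays (datasets 1 and 2).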
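Note: 200 nM protein in PBS on universal arrays averaged over duplicate arrays.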

Sequence | PBM E-score of 8-mer
AATGTTCC | -0.191 ± 0.0029
AATGCTGG | -0.209 ± 0.026
CGTGCTCC | -0.172 ± 0.017
CACTGCTG | -0.132 ± 0.038
CCCACATA | -0.214 ± 0.08
CATGTGTC | 0.309 ± 0.03
CGTGTTTC | 0.126 ± 0.034
CACCTCAG | 0.42 ± 0.0057
CGTGTTTA | 0.0204 ± 0.033
ACGTGCGA | 0.4433 ± 0.0027
GTCAAAAA | 0.0926 ± 0.056
CTGTCTTC | 0.0449 ± 0.021
GTGCTAAA | 0.435 ± 0.007
AAAATCGT | 0.158 ± 0.078
CAGGTGTA | 0.3628 ± 0.0011
CTAATAGC | 0.0155 ± 0.017
TGTGCCAA | 0.351 ± 0.013
CTCACCAC | 0.209 ± 0.054
ATCCTTCA | -0.143 ± 0.044
CCGCATAG | -0.047 ± 0.042
GGGTGTAC | -0.0259 ± 0.052
AGGCGTAG | 0.0703 ± 0.0097

Sequence | PBM E-score of 8-mer
ATGTTAGA | -0.236 ± 0.027
AGTTGCGC | 0.0703 ± 0.035
ATGTTATA | -0.0814 ± 0.076
AGTGTTTG | 0.275 ± 0.036
AAATGGCC | -0.316 ± 0.0079
CGTCACAA | 0.175 ± 0.033
CCCAAACG | -0.119 ± 0.045
CACGTGAA | 0.176 ± 0.044
CCGTGCTA | 0.263 ± 0.0013
AAGTGCCC | -0.143 ± 0.0036
GCTGACTA | -0.0402 ± 0.059
GTAGTGCA | -0.21 ± 0.062
AACACCTA | 0.4803 ± 0.0034
GGGTTCGA | -0.0834 ± 0.013
CTAGTCCC | -0.132 ± 0.064
CGCACCGC | 0.222 ± 0.063
ATCTTACC | -0.327 ± 0.021
TGGTGCAA | 0.192 ± 0.012
TAGTGTAA | 0.185 ± 0.072
TACCCATA | -0.104 ± 0.024
ACGCGTGC | 0.14 ± 0.034
ATGTGTCA | 0.4653 ± 0.0037

Sequence | PBM E-score of 8-mer
GCAACACC | 0.455 ± 0.0097
ACTGAACG | -0.315 ± 0.091
GCTAGCAC | 0.33 ± 0.0063
AACCTTAA | -0.209 ± 0.044
CGCACTCA | 0.161 ± 0.074
GGGTGAGA | 0.406 ± 0.009
CGGTCAAA | -0.18 ± 0.0046
TGAGCAAA | 0.0705 ± 0.069
CCTTTCGA | -0.06 ± 0.02
CCATATAC | -0.00383 ± 0.065
CTCGCACC | 0.4721 ± 0.0042
AAGTGACA | 0.458 ± 0.0065
GCGTTAAC | 0.275 ± 0.056
GGCTCGCA | 0.136 ± 0.053
CACCTGAA | 0.312 ± 0.0079
AACCTTCG | -0.135 ± 0.0027
CAGCCAGA | -0.0394 ± 0.019
CGTTGACA | 0.405 ± 0.0049
GCGCAGAA | -0.0316 ± 0.067
CTAGGTGA | 0.398 ± 0.014
CACTTCCC | 0.3321 ± 0.00048
CCTTAACG | 0.00703 ± 0.089

Sequence | PBM E-score of 8-mer
ACACACCG | 0.125 ± 0.027
GCAGAAAA | -0.0494 ± 0.066
AACTGACG | 0.102 ± 0.036
GGTCGAGA | -0.252 ± 0.058
AAGGGTGT | 0.399 ± 0.018
GTAACACA | 0.3374 ± 0.0018
CGGGCAGC | -0.0554 ± 0.0018
TACCTTGA | 0.00793 ± 0.011
AGCATCCC | -0.136 ± 0.039
AGGCGTGC | 0.158 ± 0.011
ATTGGCGA | 0.156 ± 0.027
ACTTGTTA | 0.372 ± 0.044
AACACGTA | 0.34 ± 0.024
GACCTCTA | -0.259 ± 0.07
TTGAGAAA | 0.0227 ± 0.14
TGCGTGAA | 0.3679 ± 0.0033
CCTTGGGC | -0.035 ± 0.01
TCAGTCGA | -0.0383 ± 0.035
ACATGGTG | 0.243 ± 0.0055
ATGCTAGA | -0.158 ± 0.055
TCCTAGAA | -0.0822 ± 0.13
CGCGCGAA | 0.3963 ± 0.00041

Sequence | PBM E-score of 8-mer
GAAGGTAA | 0.00393 ± 0.033
TACTTGAA | -0.262 ± 0.037
AAGATCTC | 0.061 ± 0.054
GAACGCTA | 0.0135 ± 0.049
GCCGCTGA | -0.113 ± 0.074
CACTTGTA | 0.0949 ± 0.008
AACACCGG | 0.155 ± 0.04
ACGCTAAT | 0.114 ± 0.018
ACACCCTC | 0.429 ± 0.0062
AGTTGCGA | 0.412 ± 0.0052
CGGGTGTC | 0.4001 ± 0.002
CCGTTGGC | 0.151 ± 0.01
AAGGTGGG | 0.221 ± 0.026
CGTGTTGA | 0.295 ± 0.028
ATGATAAC | 0.0197 ± 0.036
ATTCCCAG | -0.25 ± 0.009
CTTAGCAA | 0.0581 ± 0.031
CTCGAAGC | -0.0159 ± 0.011
CGTTAACC | 0.0384 ± 0.0052
ACCCACAT | 0.203 ± 0.096
AGGGCAAG | -0.2 ± 0.018
CACTAAGA | 0.0202 ± 0.013
